Screens: PubChem, Bradner/Qi Labs at DFCI
Many of the other results were omitted from the sample, so hits are more common in it than they were.
CBX7 AlphaScr: CBX7 chromodomain binding inhibitors, primary screen, biochemical, AlphaScreen | Chromobox protein homolog 7 (Homo sapiens), O95931 | AlphaScreen His6-CBX7 / biotin-H3K27me3 peptide binding; active compounds read low | normalised signal (fraction of DMSO) (test concentration not listed) | actives 1.1% (n = 66,000) | AID 1224903, 2016; in the data active = normalised signal below about 0.5
Target sequence (O95931 whole entry, looked up): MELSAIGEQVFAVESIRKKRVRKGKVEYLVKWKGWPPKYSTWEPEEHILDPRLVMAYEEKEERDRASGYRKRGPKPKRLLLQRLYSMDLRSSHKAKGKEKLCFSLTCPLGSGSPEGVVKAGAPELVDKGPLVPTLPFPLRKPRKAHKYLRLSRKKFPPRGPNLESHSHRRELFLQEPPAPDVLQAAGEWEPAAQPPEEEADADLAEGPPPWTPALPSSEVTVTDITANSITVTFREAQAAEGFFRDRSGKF
Active calls of the source: *.

SMILES | CBX7 AlphaScr
C=CCc1ccccc1OCC(O)CN1CCC(C)CC1 (stereo not given) | 1.51
CCc1ccc(-c2csc(NC(=O)c3ccc(S(=O)(=O)N4CCCCC4)cc3)n2)cc1 | 0.931
O=C(c1ccc2c(c1)N(Cc1ccccc1)CCS2)N1CCN(Cc2ccccc2)CC1 | 0.368*
COc1ccccc1C(=O)Nc1nc2ccccc2n1CCOc1ccccc1 | 0.836
Cc1ccc(Nc2nnc(-c3ccc(C)c(S(=O)(=O)NC(C)(C)C)c3)c3ccccc23)cc1 | 0.928
CCC(C)[C@@H](C(=O)Nc1ccc(C(C)C)cc1)N1Cc2ccccc2C1=O (stereo not given in full) | 1
CC(c1ccccc1)C1CC(=O)N(c2ccc(F)cc2)C1=O (stereo not given) | 1.08
Cc1ccc(CCNC(=O)c2cc(-c3ccncc3)nc3ccccc23)cc1 | 1.05
CC(C)CCNC(=O)Cn1nc(-c2ccccc2)c2cc(Cl)ccc21 | 1.03
Cc1cccc(S(=O)(=O)Nc2ccc(-c3cn4cccc(C)c4n3)cc2)c1 | 0.977
COc1ccc(N2CCN(c3oc(COc4ccc(Cl)cc4)nc3C#N)CC2)cc1 | 0.555
COc1ccc(OC)c(Nc2nc(-c3ccncc3)cs2)c1 | 0.932
CCOC(=O)c1cnc2c(OC)cccc2c1NCc1ccccc1OC | 0.995
N#Cc1nc(COc2ccccc2Cl)oc1N1CCCCC1 | 0.747
COc1ccc(Nc2cc(C(=O)NCCCN(C)Cc3ccccc3)c3ccccc3n2)cc1OC | 0.436*
Cc1ccccc1Nc1c(-c2cccnc2)nc2ccccn12 | 0.901
Cc1cc(NC2c3ccccc3C(=O)N2Cc2ccccc2)ccc1Br (stereo not given) | 0.647
CCOc1ccc(C2C(N3C(=O)c4ccccc4C3=O)C(=O)N2c2ccc(C)c(Cl)c2)cc1 (stereo not given) | 0.893
CCN(CC)CCNC(=O)CN1C(=O)COc2ccc(S(=O)(=O)N3CCOCC3)cc21 | 0.958
O=C(CC(Sc1cccc2cccnc12)c1ccc(OC(F)F)cc1)c1ccco1 (stereo not given) | 0.0051*
O=C(Nc1nc(-c2ccccn2)cs1)c1ccc(Oc2ccccc2)cc1 | 0.116*
COCCN(CCOC)S(=O)(=O)c1ccc(C(=O)Nc2nnc(-c3ccccc3Cl)o2)cc1 | 0.265*
CCOC(=O)c1cnc2ccc(OCC)cc2c1Nc1ccc(F)c(Cl)c1 | 0.397*
O=C(Nc1ccc2oc(-c3ccncc3)nc2c1)c1ccc(-c2ccc(Cl)cc2)o1 | 0.966
COc1ccc(NC(=O)[C@H](Cc2ccccc2)N2Cc3ccccc3C2=O)cc1Cl | 0.306*
SMILES | CBX7 AlphaScr
COc1ccc(-c2csc(NC(=O)c3ccccc3)n2)cc1 | 1.03
Cc1ccc(Nc2nc3nonc3nc2NC(C)C)cc1C | 0.854
Cc1onc(-c2ccccc2)c1C(=O)N1CCC(C)CC1 | 1.04
COc1ccc2c(c1)C1CC(C)(NC(=O)C1c1nc3ccccc3s1)O2 (stereo not given) | 0.971
CCCCN(C)S(=O)(=O)c1ccc(C(=O)Nc2nnc(-c3cccs3)o2)cc1 | 0.68
CCOc1ccc(C2C(N3C(=O)c4ccccc4C3=O)C(=O)N2c2ccc(Br)c(C)c2)cc1 (stereo not given) | 0.927
N#Cc1nc(COc2ccccc2Cl)oc1NCCc1ccccc1 | 0.647
COc1ccc(CCNC(=O)Cn2cnc3c(nnn3Cc3ccc(C)cc3)c2=O)cc1OC | 0.951
Cc1cccc(-n2nc3c(c2NC(=O)Cc2cccs2)CSC3)c1C | 0.846
O=C1c2ccccc2C(=O)N1c1cccc(-c2csc(Nc3cc(Cl)cc(Cl)c3)n2)c1 | 1.01
COc1ccc(NC2c3ccccc3C(=O)N2Cc2ccccc2Cl)cc1OC (stereo not given) | 0.803
N#Cc1c(-c2ccc(F)cc2)c(C#N)c(=O)n(N)c1N | 0.16*
CCCCN1CCCc2cc(CN(CCCN3CCOCC3)C(=O)Nc3ccccc3)ccc21 | 0.528
Cc1ccc(-c2nnc(Nc3ccc(Cl)cc3)c3ccccc23)cc1S(=O)(=O)NCCO | 0.817
COc1ccc(NC(=O)CSc2nnc(CNC(=O)COc3ccc(Cl)cc3)o2)cc1 | 0.902
CN(C)S(=O)(=O)c1ccc(C(=O)Nc2c(C(N)=O)oc3ccccc23)cc1 | 1.05
COCCN(CCOC)S(=O)(=O)c1ccc(C(=O)Nc2nnc(C)o2)cc1 | 0.0057*
Cc1ccnc(NS(=O)(=O)c2ccc(NC(=O)Cc3ccc(Cl)cc3)cc2)n1 | 1.01
Cn1c(SCCCc2ccccc2)nnc1-c1ccncc1 | 1.06
CC(C)c1ccc(C2c3c(-c4ccccc4)n[nH]c3C(=O)N2c2ccccc2)cc1 (stereo not given) | 0.845
Cc1nnc(Nc2ccc(S(=O)(=O)Nc3nccs3)cc2)c2ccccc12 | 0.492*
COc1ccc(-c2nnc(NC(=O)c3ccc(S(=O)(=O)N(C)Cc4ccccc4)cc3)o2)c(OC)c1 | 0.00137*
CCCN1CCCc2cc(CN(CCCOC)C(=O)Nc3ccc(C)c(C)c3)ccc21 | 0.64
CCN(CC)C(=O)C12CC3CC(CC(C3)C1)C2 | 0.987
C=CCN(c1ccccc1)C(C(=O)NC1CCCCC1)c1ccc(OC)cc1 (stereo not given) | 0.862
